The source of these data is PubChem BioAssay (EPA / NIEHS).

“And” between values parts separate entries of the source, which are not always exact repeats. Identical values can stand only once. Results filed as inconclusive are left out. The source made the active and inactive calls. Rule for the calls, unless noted: active = hit-call score of the fitted dose curve at least 0.9, where 1 is the maximum; inconclusive = response in the unintended direction; inactive = score below 0.9.

For assay [1], the target named is human Peroxisome Proliferator-activated Receptor alpha (PPARa), PPARA (gene 5465) (UniProt Q07869). The assay is described as follows: ATG_PPARa_TRANS: Attagene TRANS-FACTORIAL HepG2 Assay for human Peroxisome Proliferator-activated Receptor alpha (PPARa) (AID 2283001). In outline: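 Gain-of-signal endpoint: reporter mRNA induction relative to DMSO, detected by fluorescent RT-PCR and capillary electrophoresis. HepG2 cells transiently carried GAL4-UAS-driven reporter units plus NR-Gal4 fusion; exposure lasted 24 h.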
human Peroxisome Proliferator-activated Receptor alpha (PPARa), PPARA (gene 5465), sequence (Q07869 whole entry, looked up, the tested form may be a part): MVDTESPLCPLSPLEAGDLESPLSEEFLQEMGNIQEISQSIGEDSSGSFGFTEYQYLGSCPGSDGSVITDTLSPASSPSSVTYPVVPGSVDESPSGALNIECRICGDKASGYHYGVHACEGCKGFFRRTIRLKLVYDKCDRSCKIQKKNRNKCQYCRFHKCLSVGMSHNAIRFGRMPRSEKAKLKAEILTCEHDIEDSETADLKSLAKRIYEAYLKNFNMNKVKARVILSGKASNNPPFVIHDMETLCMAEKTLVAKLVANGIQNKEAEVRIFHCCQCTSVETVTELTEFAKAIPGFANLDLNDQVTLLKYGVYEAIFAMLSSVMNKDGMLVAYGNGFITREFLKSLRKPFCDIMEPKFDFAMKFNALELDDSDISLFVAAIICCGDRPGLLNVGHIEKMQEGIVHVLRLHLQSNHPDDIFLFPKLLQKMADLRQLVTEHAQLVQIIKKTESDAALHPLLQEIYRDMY

Assay [2] addresses Nuclear receptor subfamily 1 group I member 2 (Homo sapiens) (UniProt O75469). The assay is described as follows: ATG_PXR_TRANS: Attagene TRANS-FACTORIAL HepG2 Assay for human Pregnane X Receptor (PXR) (AID 2283008). The gist of the method:
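HepG2 cells transiently transfected with multiple reporter units, here a PXR-GAL4 chimera driving a GAL4-UAS reporter; 24 h compound exposure. Reporter mRNA measured by RT-PCR, FAM labelling and capillary electrophoresis; gain of signal fitted against DMSO baseline.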

Assay [3] concerns the target human RAR-related Orphan Receptor beta (RORb), RORB (gene 6096) (UniProt Q92753). The assay is described as follows: ATG_RORb_TRANS: Attagene TRANS-FACTORIAL HepG2 Assay for human RAR-related Orphan Receptor beta (RORb) (AID 2283010). The gist of the method:
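Readout is reporter-gene mRNA induction, detected as fluorescence after RT-PCR and capillary electrophoresis, fitted for gain of signal against DMSO controls. Transiently transfected HepG2 liver cells carrying GAL4-UAS reporter constructs were treated for 24 hours.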

For assay [4], the target named is Retinoic acid receptor RXR-alpha (Homo sapiens) (UniProt P19793). The assay is described as follows: ATG_RXRa_TRANS: Attagene TRANS-FACTORIAL HepG2 Assay for human Retinoid X Receptor alpha (RXRa) (AID 2283012). In outline:
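Transient transfection of human HepG2 with multiple GAL4-UAS reporter constructs; 24 h compound exposure; total RNA isolated, reverse-transcribed, PCR-amplified, 6-FAM labelled, HpaI-cut, resolved by capillary electrophoresis. Positive-direction fit versus DMSO.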

The target in assay [5] is human Peroxisome Proliferator-activated Receptor delta (PPARd), PPARD (gene 5467) (UniProt Q03181). The assay is described as follows: ATG_PPARd_TRANS: Attagene TRANS-FACTORIAL HepG2 Assay for human Peroxisome Proliferator-activated Receptor delta (PPARd) (AID 2283002). In outline:
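HepG2 cells transiently transfected with multiplexed GAL4-UAS reporter units and exogenous chimeric NR-Gal4 proteins; 24 h compound exposure. Reporter mRNA measured by RT-PCR, 6-FAM labelling, HpaI digestion and capillary electrophoresis; gain of signal versus DMSO.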

Read-out in assay [6]: Intercellular Adhesion Molecule 1 (ICAM1), ICAM1 (gene 3383)
Kind of assay: BSK_3C_ICAM1: BioMAP Diversity Plus: 3C Assay for Intercellular Adhesion Molecule 1 (ICAM1) Biomarker Activity (AID 2283003; active = hit-call score of the fitted dose curve at least 0.9, where 1 is the maximum; inactive = score below 0.9). To be noted: primary human endothelial cells (HUVEC); actives raise or lower the signal. The gist of the method:
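ICAM-1 levels measured by ELISA after HUVEC cultures in the 3C system had been dosed for 24 h. Gain or loss of signal relative to DMSO was fitted in both directions.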

The nature of assay [7]: BSK_3C_Proliferation: Cell Proliferation Assessment in the BioMAP Diversity Plus: 3C Assay (AID 2283006; active = hit-call score of the fitted dose curve at least 0.9, where 1 is the maximum; inactive = score below 0.9;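 for AC50: potency may reflect either rise or fall in cell number versus DMSO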). To be noted: primary human endothelial cells (HUVEC). The gist of the method: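 Read-out is total protein by SRB absorbance at 560 nm, taken as a proxy for relative cell number. Primary human umbilical vein endothelium cultured below confluence was dosed for 48 h, TCA-fixed and SRB-stained; curves were fitted bidirectionally versus DMSO.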

Assay [8] deals with human RAR-related Orphan Receptor gamma (RORg), RORC (gene 6097) (UniProt P51449). Kind of assay: ATG_RORg_TRANS: Attagene TRANS-FACTORIAL HepG2 Assay for human RAR-related Orphan Receptor gamma (RORg) (AID 2283011). In outline:
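HepG2 cells transiently transfected with GAL4-UAS reporter units and chimeric RORg-Gal4 construct; after 24 h chemical exposure, reporter mRNA measured by RT-PCR with fluorescent capillary electrophoresis, gain of signal fitted against DMSO.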

Assay [9] has as its target human Thyroid Receptor alpha (THRa1), THRA (gene 7067) (UniProt P10827). The assay is described as follows: ATG_THRa1_TRANS: Attagene TRANS-FACTORIAL HepG2 Assay for human Thyroid Receptor alpha (THRa1) (AID 2283014). The gist of the method: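 HepG2 cells transiently transfected with chimeric NR-Gal4 and GAL4-UAS reporter units, dosed 24 h. Reporter mRNA quantified by RT-PCR, fluorescent labeling, HpaI digestion and capillary electrophoresis; gain-of-signal fit versus DMSO.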

Read-out in assay [10]: E-selectin (Homo sapiens) (UniProt P16581)
The assay is described as follows: BSK_3C_Eselectin: BioMAP Diversity Plus: 3C Assay for Eselectin Biomarker Activity (AID 2283015; active = hit-call score of the fitted dose curve at least 0.9, where 1 is the maximum; inactive = score below 0.9;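 for outcome: cell surface E-selectin protein quantified by ELISA 24 h after dosing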). Conditions: primary human endothelial cells (HUVEC); actives raise or lower the signal. In outline: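 Primary human umbilical vein endothelial cells (3C system), read 24 h after compound addition; E-selectin measured by ELISA. Bidirectional curve fitting against DMSO baseline; cytotoxicity by parallel SRB total-protein staining.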

Read-out in assay [11]: Interleukin-1 alpha (IL1a), IL1A (gene 3552)
The assay is described as follows: BSK_BE3C_IL1a: BioMAP Diversity Plus: BE3C Assay for Interleukin-1 alpha (IL1a) Biomarker Activity (AID 2283016; active = hit-call score of the fitted dose curve at least 0.9, where 1 is the maximum; inactive = score below 0.9). Conditions: primary human bronchial epithelial cells; actives raise or lower the signal. In outline:
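BE3C primary human bronchial epithelium; cpd 24 h; IL-1a by ELISA; bidirectional fit vs DMSO; parallel SRB (0.1% SRB, 10% TCA fix, 560 nm) for cytotoxicity.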

Read-out in assay [12]: Monocyte Chemoattractant Protein-1 (MCP1), CCL2 (gene 6347)
Kind of assay: BSK_3C_MCP1: BioMAP Diversity Plus: 3C Assay for Monocyte Chemoattractant Protein-1 (MCP1) Biomarker Activity (AID 2283017; active = hit-call score of the fitted dose curve at least 0.9, where 1 is the maximum; inactive = score below 0.9). Conditions: primary human endothelial cells (HUVEC); actives raise or lower the signal. The gist of the method:
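Human umbilical vein endothelial cells (3C system) exposed to chemicals for 24 h; MCP-1 quantified by ELISA against the DMSO baseline with bidirectional fitting, and parallel SRB staining used to assess cytotoxicity.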

Read-out in assay [13]: Monocyte Chemoattractant Protein-1 (MCP1), CCL2 (gene 6347)
The assay is described as follows: BSK_4H_MCP1: BioMAP Diversity Plus: 4H Assay for Monocyte Chemoattractant Protein-1 (MCP1) Biomarker Activity (AID 2283018; active = hit-call score of the fitted dose curve at least 0.9, where 1 is the maximum; inactive = score below 0.9). To be noted: primary human endothelial cells (HUVEC); actives raise or lower the signal. The gist of the method:
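ELISA read-out of MCP-1 from human vascular endothelial primary cells taken at 24 hours after compound exposure. Activity was fitted in both directions relative to DMSO, which served as negative control.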

Read-out in assay [14]: Human Leukocyte Antigen - DR isotype (HLADR), HLA-DRA (gene 3122)
The assay is described as follows: BSK_3C_HLADR: BioMAP Diversity Plus: 3C Assay for Human Leukocyte Antigen - DR isotype (HLADR) Biomarker Activity (AID 2283019; active = hit-call score of the fitted dose curve at least 0.9, where 1 is the maximum; inactive = score below 0.9). To be noted: primary human endothelial cells (HUVEC); actives raise or lower the signal. The gist of the method: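 HUVEC monoculture, HLA-DR measured by ELISA 24 h after chemical dosing. Fitted bidirectionally against DMSO baseline; parallel SRB staining assessed cytotoxicity, with 3C proliferation read by SRB at 48 h.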

Read-out in assay [15]: Interleukin-8 (IL8), CXCL8 (gene 3576)
Kind of assay: BSK_3C_IL8: BioMAP Diversity Plus: 3C Assay for Interleukin-8 (IL8) Biomarker Activity (AID 2283020; active = hit-call score of the fitted dose curve at least 0.9, where 1 is the maximum; inactive = score below 0.9). To be noted: primary human endothelial cells (HUVEC); actives raise or lower the signal. In outline: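 ELISA read-out of IL-8 from human umbilical vein endothelium, measured 24 h after chemical dosing. Activity is expressed relative to DMSO negative control, with both increases and decreases fitted.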

Assay [16] has as its target Peroxisome proliferator-activated receptor gamma (Homo sapiens) (UniProt P37231). The assay is described as follows: ATG_PPARg_TRANS: Attagene TRANS-FACTORIAL HepG2 Assay for human Peroxisome Proliferator-activated Receptor-gamma (PPARg) (AID 2283007). The gist of the method:
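Multiplexed reporter transcription units in HepG2, 24 h dosing, reporter transcripts quantified by fluorescent RT-PCR and capillary electrophoresis. Increase over DMSO scored.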

Assay [17] addresses human Retinoid X Receptor beta (RXRb), RXRB (gene 6257) (UniProt P28702). The assay is described as follows: ATG_RXRb_TRANS: Attagene TRANS-FACTORIAL HepG2 Assay for human Retinoid X Receptor beta (RXRb) (AID 2283013). In outline: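 Transfect HepG2 with GAL4-UAS multi-reporter constructs (chimeric NR-Gal4, TRANS format); dose compound 24 h; isolate RNA, RT-PCR, FAM primer extension, HpaI digest; quantify by capillary electrophoresis; positive direction vs DMSO.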

Assay [18] deals with human Retinoic Acid Receptor gamma (RARg), RARG (gene 5916) (UniProt P13631). Kind of assay: ATG_RARg_TRANS: Attagene TRANS-FACTORIAL HepG2 Assay for human Retinoic Acid Receptor gamma (RARg) (AID 2283009). In outline: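 Transient transfection of HepG2 with multi-reporter constructs, then 24 h chemical treatment. Total RNA isolated, reverse-transcribed, PCR-amplified, fluorescently labelled and resolved by capillary electrophoresis; activity scored as mRNA induction versus DMSO.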

human Peroxisome Proliferator-activated Receptor delta (PPARd), PPARD (gene 5467), sequence (Q03181 whole entry, looked up, the tested form may be a part): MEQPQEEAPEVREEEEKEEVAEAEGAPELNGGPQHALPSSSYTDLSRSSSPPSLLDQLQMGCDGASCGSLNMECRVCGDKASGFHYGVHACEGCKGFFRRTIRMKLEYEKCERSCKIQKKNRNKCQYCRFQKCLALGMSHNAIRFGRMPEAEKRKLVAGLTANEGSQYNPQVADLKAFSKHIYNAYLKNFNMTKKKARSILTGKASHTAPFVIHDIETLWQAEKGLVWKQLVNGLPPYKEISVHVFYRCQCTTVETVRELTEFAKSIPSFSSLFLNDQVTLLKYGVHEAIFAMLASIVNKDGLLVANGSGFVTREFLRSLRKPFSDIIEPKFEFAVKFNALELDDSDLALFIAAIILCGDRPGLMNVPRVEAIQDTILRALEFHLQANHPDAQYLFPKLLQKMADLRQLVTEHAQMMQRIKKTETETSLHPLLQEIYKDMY
Nuclear receptor subfamily 1 group I member 2 (Homo sapiens), sequence (O75469 whole entry, looked up, the tested form may be a part): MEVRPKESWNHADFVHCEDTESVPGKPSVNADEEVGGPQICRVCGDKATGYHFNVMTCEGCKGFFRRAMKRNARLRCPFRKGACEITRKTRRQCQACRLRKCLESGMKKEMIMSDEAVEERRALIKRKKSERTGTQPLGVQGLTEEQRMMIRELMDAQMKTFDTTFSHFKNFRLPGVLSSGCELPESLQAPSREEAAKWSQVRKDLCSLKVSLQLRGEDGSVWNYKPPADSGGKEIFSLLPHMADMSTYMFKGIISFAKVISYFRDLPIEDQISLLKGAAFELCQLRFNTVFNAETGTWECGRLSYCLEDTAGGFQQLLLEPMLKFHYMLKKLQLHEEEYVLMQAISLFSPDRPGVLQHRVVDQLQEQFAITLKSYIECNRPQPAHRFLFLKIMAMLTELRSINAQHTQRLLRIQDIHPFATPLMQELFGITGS
Retinoic acid receptor RXR-alpha (Homo sapiens), sequence (P19793 whole entry, looked up, the tested form may be a part): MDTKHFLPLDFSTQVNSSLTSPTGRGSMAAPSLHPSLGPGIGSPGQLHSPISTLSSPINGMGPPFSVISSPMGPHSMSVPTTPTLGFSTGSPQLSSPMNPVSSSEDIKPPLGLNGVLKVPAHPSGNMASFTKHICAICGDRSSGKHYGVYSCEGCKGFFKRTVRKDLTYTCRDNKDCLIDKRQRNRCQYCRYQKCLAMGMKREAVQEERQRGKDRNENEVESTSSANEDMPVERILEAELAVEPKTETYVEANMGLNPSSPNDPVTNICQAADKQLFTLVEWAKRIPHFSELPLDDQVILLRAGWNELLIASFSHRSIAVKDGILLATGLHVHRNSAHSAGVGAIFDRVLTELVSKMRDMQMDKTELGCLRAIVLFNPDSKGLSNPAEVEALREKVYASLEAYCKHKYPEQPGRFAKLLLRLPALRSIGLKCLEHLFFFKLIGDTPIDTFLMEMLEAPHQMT
E-selectin (Homo sapiens), sequence (P16581 whole entry, looked up): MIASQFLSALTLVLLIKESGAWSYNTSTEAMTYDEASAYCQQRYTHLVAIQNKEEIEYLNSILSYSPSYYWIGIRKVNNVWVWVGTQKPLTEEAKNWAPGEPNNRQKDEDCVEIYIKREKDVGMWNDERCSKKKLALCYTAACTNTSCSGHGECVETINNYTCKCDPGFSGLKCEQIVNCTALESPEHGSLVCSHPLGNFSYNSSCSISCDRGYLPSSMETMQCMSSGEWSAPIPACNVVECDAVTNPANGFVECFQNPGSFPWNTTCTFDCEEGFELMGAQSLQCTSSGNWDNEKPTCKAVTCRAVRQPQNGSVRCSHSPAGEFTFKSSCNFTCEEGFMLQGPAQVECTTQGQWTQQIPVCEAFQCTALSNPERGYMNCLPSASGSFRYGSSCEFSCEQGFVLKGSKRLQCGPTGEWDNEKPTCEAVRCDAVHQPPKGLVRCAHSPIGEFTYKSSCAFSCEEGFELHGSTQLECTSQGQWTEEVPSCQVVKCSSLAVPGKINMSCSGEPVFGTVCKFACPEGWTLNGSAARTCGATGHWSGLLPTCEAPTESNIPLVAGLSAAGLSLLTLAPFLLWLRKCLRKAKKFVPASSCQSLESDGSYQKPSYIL
human Thyroid Receptor alpha (THRa1), THRA (gene 7067), sequence (P10827 whole entry, looked up, the tested form may be a part): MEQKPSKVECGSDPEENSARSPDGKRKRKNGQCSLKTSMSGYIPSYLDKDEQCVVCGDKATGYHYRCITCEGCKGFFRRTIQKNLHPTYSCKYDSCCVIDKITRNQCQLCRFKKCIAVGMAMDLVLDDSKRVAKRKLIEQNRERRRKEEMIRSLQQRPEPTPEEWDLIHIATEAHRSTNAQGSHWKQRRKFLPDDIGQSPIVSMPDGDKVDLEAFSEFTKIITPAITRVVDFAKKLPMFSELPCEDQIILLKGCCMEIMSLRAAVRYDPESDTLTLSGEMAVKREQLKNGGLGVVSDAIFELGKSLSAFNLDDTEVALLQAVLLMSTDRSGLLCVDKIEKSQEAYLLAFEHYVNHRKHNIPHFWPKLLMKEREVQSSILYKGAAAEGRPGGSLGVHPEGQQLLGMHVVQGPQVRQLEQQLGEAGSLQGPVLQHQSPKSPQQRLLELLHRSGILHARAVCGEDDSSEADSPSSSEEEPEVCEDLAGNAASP
human Retinoid X Receptor beta (RXRb), RXRB (gene 6257), sequence (P28702 whole entry, looked up, the tested form may be a part): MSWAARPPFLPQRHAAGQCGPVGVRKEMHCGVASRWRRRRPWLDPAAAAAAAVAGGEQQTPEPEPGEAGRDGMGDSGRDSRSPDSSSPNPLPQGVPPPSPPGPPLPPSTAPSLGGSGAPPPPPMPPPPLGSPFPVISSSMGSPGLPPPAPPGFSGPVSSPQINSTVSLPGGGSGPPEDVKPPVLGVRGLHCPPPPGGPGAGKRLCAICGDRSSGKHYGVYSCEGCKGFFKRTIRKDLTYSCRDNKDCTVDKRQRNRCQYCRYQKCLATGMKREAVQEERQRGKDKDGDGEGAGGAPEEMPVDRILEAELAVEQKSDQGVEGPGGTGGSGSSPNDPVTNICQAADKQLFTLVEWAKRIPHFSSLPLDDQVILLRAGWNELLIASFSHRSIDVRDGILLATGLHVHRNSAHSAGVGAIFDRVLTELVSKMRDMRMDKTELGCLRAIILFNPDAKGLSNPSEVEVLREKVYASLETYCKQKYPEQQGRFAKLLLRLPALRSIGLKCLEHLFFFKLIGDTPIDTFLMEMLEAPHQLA
human RAR-related Orphan Receptor gamma (RORg), RORC (gene 6097), sequence (P51449 whole entry, looked up, the tested form may be a part): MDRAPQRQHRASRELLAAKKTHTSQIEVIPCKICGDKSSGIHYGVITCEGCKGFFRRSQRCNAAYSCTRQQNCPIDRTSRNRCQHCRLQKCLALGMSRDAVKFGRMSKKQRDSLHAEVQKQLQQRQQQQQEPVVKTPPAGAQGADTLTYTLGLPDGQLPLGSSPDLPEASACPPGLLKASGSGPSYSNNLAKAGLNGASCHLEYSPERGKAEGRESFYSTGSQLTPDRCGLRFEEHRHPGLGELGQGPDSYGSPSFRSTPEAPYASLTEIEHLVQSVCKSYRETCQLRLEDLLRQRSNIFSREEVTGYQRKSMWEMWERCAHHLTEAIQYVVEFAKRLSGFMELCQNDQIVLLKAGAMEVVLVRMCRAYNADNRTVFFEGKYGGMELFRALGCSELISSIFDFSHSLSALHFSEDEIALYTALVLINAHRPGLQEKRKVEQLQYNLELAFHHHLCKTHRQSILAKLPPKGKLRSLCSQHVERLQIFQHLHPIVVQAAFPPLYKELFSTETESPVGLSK
human RAR-related Orphan Receptor beta (RORb), RORB (gene 6096), sequence (Q92753 whole entry, looked up, the tested form may be a part): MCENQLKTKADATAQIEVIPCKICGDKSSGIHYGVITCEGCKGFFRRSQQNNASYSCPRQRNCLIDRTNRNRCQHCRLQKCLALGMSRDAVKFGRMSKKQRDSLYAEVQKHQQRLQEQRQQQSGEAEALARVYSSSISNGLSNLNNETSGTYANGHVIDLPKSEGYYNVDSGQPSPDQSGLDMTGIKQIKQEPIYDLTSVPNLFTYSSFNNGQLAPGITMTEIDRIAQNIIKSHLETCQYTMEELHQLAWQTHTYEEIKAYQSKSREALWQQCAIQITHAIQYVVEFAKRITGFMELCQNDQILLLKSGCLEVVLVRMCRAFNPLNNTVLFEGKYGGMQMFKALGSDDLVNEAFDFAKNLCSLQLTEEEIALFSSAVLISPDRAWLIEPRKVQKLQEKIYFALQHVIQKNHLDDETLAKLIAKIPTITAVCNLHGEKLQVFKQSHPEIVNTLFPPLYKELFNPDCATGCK
Peroxisome proliferator-activated receptor gamma (Homo sapiens), sequence (P37231 whole entry, looked up): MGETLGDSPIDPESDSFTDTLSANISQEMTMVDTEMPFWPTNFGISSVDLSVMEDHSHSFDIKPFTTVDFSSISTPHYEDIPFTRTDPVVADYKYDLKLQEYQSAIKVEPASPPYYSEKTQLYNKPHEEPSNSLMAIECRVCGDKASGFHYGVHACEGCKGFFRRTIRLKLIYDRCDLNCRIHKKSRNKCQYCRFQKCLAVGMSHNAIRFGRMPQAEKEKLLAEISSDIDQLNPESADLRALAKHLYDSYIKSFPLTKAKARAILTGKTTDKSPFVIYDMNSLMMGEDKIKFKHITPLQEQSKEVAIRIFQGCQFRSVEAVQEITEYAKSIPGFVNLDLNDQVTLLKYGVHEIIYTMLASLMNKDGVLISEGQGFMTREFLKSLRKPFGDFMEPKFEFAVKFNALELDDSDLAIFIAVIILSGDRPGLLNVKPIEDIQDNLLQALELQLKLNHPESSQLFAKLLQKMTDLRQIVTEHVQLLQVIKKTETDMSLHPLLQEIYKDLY

Turning to `CC(C)[C@@H]1CC[C@@H](C)CC1=O`, the compound was called inactive in assay [1], in [2] and in assay [3].
For `OCCOCCOCCOCCO`, the outcome in assay [1] and in [4] was inactive.
`CCC(=O)OCc1ccccc1`: the outcome in assay [5], in [6], in [7], in [2], in assay [3] and in [8] was inactive. In addition, the result in [4], in assay [9], in assay [10], in assay [11], in assay [12] and in assay [13] was inactive. Further, the result in assay [14] and in [15] was inactive.
In the case of `OCc1cccnc1`, the compound was classed as inactive in assay [1], in assay [2], in [3] and in assay [9].
Turning to `CCCCO`, the outcome in assay [1], in [2], in [3], in [4] and in [9] was inactive.
As a reminder, the AC50 is the concentration giving half of the maximal activity seen. Regarding `CC(=O)[C@H]1CC[C@H]2[C@@H]3CC=C4C[C@@H](O)CC[C@]4(C)[C@H]3CC[C@]12C`, the compound was classed as inactive in assay [5], in assay [6], in assay [16], in assay [4], in assay [9] and in assay [10]. Moreover, the result in assay [11], in [12], in assay [13], in [14] and in assay [15] was inactive. Moreover, the AC50 was 7.47 µM (active) and 6.54 µM (active) in assay [7]; 4.3 µM (active) in [2].
Consider `Cc1c(N(C)C)c(=O)n(-c2ccccc2)n1C`, for which the call in assay [1], in assay [2], in assay [3], in assay [8], in assay [4] and in [9] was inactive.
As for `CC1CCC(C(C)(C)O)CC1` (configuration not stated), the compound was classed as inactive in assay [1], in [2], in [3], in assay [8], in assay [17] and in [9].
As to `O=C(COc1ccc(Cl)cc1)N1CCN(Cc2ccc3c(c2)OCO3)CC1`, the compound was classed as inactive in assay [1], in [2], in assay [17] and in [9].
For the compound `Cc1ccc(O)c(C(C)(C)C)c1`, the result in [5], in assay [3], in assay [8] and in [4] was inactive. Moreover, the AC50 is 33.7 µM (active) in assay [6]; 15.1 µM (active) in [7]; 19.1 µM (active) in assay [2]; 9 µM (active) in assay [17]; 25.5 µM (active) in [10]; 29.6 µM (active) in [11]. Also, the AC50 in [12] is 27.6 µM (active); in [13], 24.9 µM (active); in [14], 29.8 µM (active); in assay [15], 36.5 µM (active).
With `O=CCCc1ccccc1`, the compound was classed as inactive in assay [1] and in assay [18]. In assay [2], the AC50 is 28.4 µM (active).
Regarding `Cc1ccc(C=O)cc1`, the compound was classed as inactive in assay [1], in assay [2], in [3] and in [9].
Consider `CC1CCC2CC1C2(C)C` (configuration not stated), for which the compound was called inactive in [1], in assay [2], in [8] and in assay [17].
With `NC(=O)NC1NC(=O)NC1=O` (configuration not stated), the compound was called inactive in assay [1], in assay [2], in assay [4], in assay [17] and in assay [9].
Take `O=C1NC(=O)c2ccccc21`: the compound was called inactive in [1], in [16], in assay [3] and in [8].
For `CC(C#N)(CCC(=O)O)N=NC(C)(C#N)CCC(=O)O` (configuration not stated), the result in [1], in [2], in assay [3], in assay [8], in [17] and in [9] was inactive.
